FAS TE block: FAS thioesterase domain inhibitors, primary screen, biochemical, fluorescence intensity, uHTS; recombinant FAS-TE, OMFH fluorogenic substrate, fluorescence endpoint; inhibition, % at 15 µM; 360,000 compounds, 0.67% hits; AID 602261, 2012;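 active means compounds whose normalised, plate-corrected inhibition of enzyme fluorescence in the single-dose primary screen is 50% or more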;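 further: 0% = DMSO with enzyme and 100% = substrate without enzyme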
GC-A act: GC-A stimulated cGMP production enhancers – HEK293 GC-A cells, cGMP TR-FRET, EC30 ANP, primary screen; Atrial natriuretic peptide receptor 1 (Homo sapiens), P16066; 0% at EC30 ANP, 100% saturating ANP; activation, % at 10 µM; 370,000 compounds, 0.14% hits; in the data active means activation above about 40%
NPR2 activator: human GC-B receptor activators, primary screen, HEK293 GC-B cells, cGMP TR-FRET, EC30 CNP | Atrial natriuretic peptide receptor 2 (Homo sapiens), P20594 | 0% at EC30 CNP, 100% saturating CNP | activation, % at 10 µM | 370,000 compounds, 0.11% hits | AID 1920062, 2024;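 active means activation at 10 µM reaching about 35% in either raw or pattern-adjusted values, limit read from the data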
aDG glyco act: activators of alpha-DG glycosylation, primary screen, uHTS, Pro5-aDG cells, AlphaScreen; alpha-DG glycosylation AlphaScreen (IIH6); 0% Pro5, 100% B10-LARGE cell signal; activation, % at 10 µM; 360,000 compounds, 0.22% hits; AID 624168, 2012;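 active means activation of at least 8% versus controls, or a plate z-score of at least 8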;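 further: Pro5 are CHO cells carrying HIG-tagged alpha-DG that lacks glycosylation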
FAS-TE inh conf: FAS thioesterase domain inhibitors, confirmation, biochemical, fluorescence intensity, single concentration | 2,300 compounds, 45% hits | recombinant FAS-TE, OMFH fluorogenic substrate | inhibition, % at 15 µM | AID 624325, 2012 | shares compounds with FAS TE block;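 active means compounds inhibiting the enzyme by at least 50% at 15 µM in any one of the replicates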;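 further: 0% = enzyme with DMSO only and 100% = wells lacking enzyme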
Starred values were filed as active, the others as inactive; / = not tested or not shown. Hits are enriched below; roughly 1.1% of the tested compounds scored in any of these assays.

SMILES	FAS TE block	GC-A act	NPR2 activator	aDG glyco act	FAS-TE inh conf
Cc1ccccc1CC(=O)N1CCC(n2nnc3ncccc32)CC1	/	1.9	-4.3	/	/
COc1ccc(-c2nn(-c3ccccc3)cc2/C=N/NC(=O)c2cccc(S(=O)(=O)Nc3ccccc3OC)c2)cc1	54.1*	0.3	0.9	-0.5	21.6
Cc1cc(C)c(C#N)c(Sc2nc(C)c([N+](=O)[O-])c(C)c2C#N)n1	19.9	0.5	0.3	0.2	/
CC(C)NC(=O)N[C@@H]1C[C@@H]2O[C@H](CO)CC[C@@H]2O[C@@H]1CCc1ccc(-c2ccccc2F)cc1	/	14.6	5.9	/	/
COC(=O)C1CN(CC(C)C)CCS(=O)(=O)N1Cc1ccc(C(F)(F)F)cc1 (stereo not drawn)	/	-4.0	-0.3	/	/
COc1cc2c(cc1NC(=O)c1cc(-c3ccccn3)nc3ccccc13)oc1ccccc12	57.2*	-2.4	3.3	-0.3	-4.7
CCCOc1ccc(C(=O)OCC(=O)NCCc2ccc(OCC)c(OCC)c2)cc1OC	2.1	-1.1	0.2	-0.1	/
Cn1cc(CC(=O)Nc2ccc(Oc3cccnc3)cc2)c2ccccc21	/	-1.6	-0.5	/	/
O=C(Nc1ccc(OC(F)(F)F)cc1)c1cccc(-n2cnnn2)c1	55.6*	-2.5	4.5	1.5	43.8
CN1C(=O)C(c2cn(C)c3ccccc23)(c2cn(C)c3ccccc23)c2ccccc21	/	-16.6	-14.4	/	/
O=C(COc1ccc([N+](=O)[O-])cc1)NNC(=O)Nc1ccc([N+](=O)[O-])cc1	47.9	1.2	-4.3	-0.4	/
CNC(=O)C(=O)NCCN1CCN(C(=O)c2ccc([N+](=O)[O-])cc2)CC1	-4.3	1.7	-1.0	0.1	/
COc1ccc(-c2ccc3c(n2)CCCN3S(=O)(=O)c2c(C)noc2C)cc1	/	0.0	-2.7	/	/
CCOC(=O)[C@H]1[C@H]2COc3ccc(Br)cc3[C@@H]2N2C(=O)c3c(C)cc(C)cc3NC(=O)[C@@]12C	68.4*	-2.8	-10.3	0.3	22.1
O=S(=O)(Nc1cccc(-c2ccc(N3CCCCCC3)nn2)c1)c1cccc(F)c1	61.0*	3.0	9.0	0.2	0.8
COC(=O)c1cc(C(=O)NCCN2C(=O)S/C(=C\c3cccs3)C2=O)cc([N+](=O)[O-])c1	60.4*	-2.9	-1.7	0.2	5.4
Cc1nn(-c2ccccc2)c2c1C(c1ccc(Cl)cc1)N(c1ccccc1)C(=O)N2 (stereo not drawn)	26.7	-18.3	-11.0	0.3	/
CC(C)COc1ccc(C(=O)N/C(=C\c2cccc([N+](=O)[O-])c2)C(=O)O)cc1	62.2*	-0.2	5.0	-0.1	76.7*
N#Cc1cc2sc3nnc(-c4ccncc4)n3c2cc1C#N	74.7*	10.9	-8.3	0.9	52.9*
CC(C)CNC(=O)OCc1cn(Cc2cccc(Cl)c2)nn1	/	2.5	1.6	/	/
CCOc1ccc(N(CC(=O)N/N=C/c2ccccn2)S(=O)(=O)c2ccc(Cl)cc2)cc1	61.0*	-6.3	3.7	0.2	66.4*
CCOC(=O)[C@H]1[C@H]2COc3ccc(C)cc3[C@@H]2N2C(=O)c3cc(Br)ccc3NC(=O)[C@@]12C	57.2*	-5.5	-1.3	0.1	25.9
CC(=O)Nc1sc2c(c1-c1nc3ccccc3s1)CNC2	/	-16.6	-4.5	/	/
CC(C)CC(NC(=O)c1ccc(Cl)cc1)C(=O)OCc1cc([N+](=O)[O-])cc2c1OCOC2 (stereo not drawn)	52.1*	-6.8	1.8	0.1	37.2
O=C(Cn1cnc2cc([N+](=O)[O-])ccc2c1=O)Nc1ccc2c(c1)OCO2	75.0*	-1.9	-0.8	-0.4	53.4*
SMILES	FAS TE block	GC-A act	NPR2 activator	aDG glyco act	FAS-TE inh conf
COc1ccc(NC(=O)Nc2ccc3c(c2)C(=O)N([C@H](C)CO)C[C@H](C)[C@@H](CN(C)Cc2ccc(Cl)c(Cl)c2)OCCCC[C@@H](C)O3)cc1	62.0*	-1.6	6.2	1.0	7.8
CCOc1ccc(N(CC(=O)NCCSc2ccccn2)S(=O)(=O)c2ccc(Cl)cc2)cc1	24.2	-4.0	-9.0	0.0	/
CCSc1ccc2nnc(-c3cccs3)n2n1	-4.6	-6.0	-9.6	0.0	/
CC[C@@]12C(=O)N(c3cccc(Br)c3)C(=O)N1[C@H](c1cccc(C)c1)[C@@H]1C(=O)N(Cc3ccccc3)C(=O)[C@@H]12	55.2*	-14.7	-16.1	0.2	31.5
Clc1ccc([C@H]2OC[C@@]3(CNCC4CC4)CS[C@H](c4ccc(Cl)cc4)N23)cc1	/	-25.7	-16.2	/	/
C[C@H]1[C@@H](NC(=O)c2cccc(C(F)(F)F)c2)CC[C@@]23CCCN2C(=O)CCC[C@@H]13	/	-0.9	-5.6	/	/
CC(C)COc1ccc(C(=O)N/C(=C\c2cccc([N+](=O)[O-])c2)C(=O)OC(C)C)cc1	47.8	0.3	0.3	0.0	/
CC(CCc1ccccc1)NC(=O)COC(=O)c1cc(NS(=O)(=O)c2ccc(Cl)c([N+](=O)[O-])c2)ccc1O (stereo not drawn)	54.6*	1.7	-1.6	0.1	61.7*
CCOC(=O)c1cc2c(=O)n3cccc(C)c3nc2n(CCCOC)c1=NC(=O)c1cccnc1	53.8*	/	/	-0.2	11.7
O=C(NCCCN1CCN(CCCNC(=O)c2cc([N+](=O)[O-])ccc2Cl)CC1)c1cc([N+](=O)[O-])ccc1Cl	-12.9	2.6	-2.7	0.1	/
O=C1NC(=S)SC1=Cc1ccccc1Cl	5.5	-5.1	-6.6	0.7	/
CCOC(=O)[C@H]1[C@H]2COc3ccc(Br)cc3[C@@H]2N2C(=O)c3ccc(C)cc3NC(=O)[C@@]12C	23.2	-2.7	-1.2	0.0	/
CN(Cc1ccc(C(C)(C)C)cc1)C(=O)Cc1ccc(S(=O)(=O)N2CCOCC2)s1	85.1*	-0.8	-4.8	0.0	89.1*
Cc1cccc([C@@H]2[C@@H]3C(=O)N(Cc4ccccc4)C(=O)[C@@H]3[C@]3(Cc4ccc(Cl)cc4)C(=O)N(c4ccccc4)C(=O)N23)c1	92.8*	-16.8	-22.2	-0.3	23.1
COC(=O)[C@]1(CC(C)C)NC=C(C(=O)c2ccccc2)[C@@H]1c1cccs1	/	0.7	-4.6	/	/
O=C(O)/C(=C/c1ccc(Cl)c([N+](=O)[O-])c1)c1ccc(S(=O)(=O)N2CCCCC2)s1	55.8*	4.1	8.5	-0.3	52.9*
O=C(Nc1ccc([N+](=O)[O-])cn1)c1cc(-c2cccc(Br)c2)nc2ccccc12	33.5	-5.2	1.4	0.1	/
Cn1cccc1C(=O)N1CCN(S(=O)(=O)c2cccc3ccccc23)CC1	/	-3.8	-5.3	/	/
Cc1cc(C)cc(NC(=O)N2CCN(Cc3nc4ccccc4c(=O)[nH]3)CC2)c1	/	-0.5	-0.8	/	/

Screening results (PubChem)
